Bioassay records (PubChem BioAssay)
Vif-APOBEC3F blk: qHTS for Inhibitors of Vif-A3F Interactions: qHTS | 0.2% of 390,000 active | Potency, µM (titrated, usually from 46.1 µM), inactives show at the highest dose activity, negative = active | HeLa A3F-eYFP + Vif (tagged APOBEC3F with the HIV-1 protein that degrades it), YFP fluorescence increase; note: potency is the fitted concentration of half-maximal effect; % of control where 0% means no effect; nearly all actives have a fitted effect of over 65% in size
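HeLa cells stably expressing A3F-eYFP plus Vif, plated and incubated overnight at 37 deg C, then exposed to compounds overnight at 37 deg C. Blocked degradation read as raised yellow fluorescence (Ex 488/Em 500-530).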
IL-2 act: qHTS of IL-2 Activators; IL-2 activation reporter assay, cell-based qHTS; stimulated with anti-CD3/CD4/CD28 beads; in transgenic mouse T cells; activation, % (series mostly up to about 46 µM); AID 652025, 2013; 0.065% of 360,000 active; in the data active = activation above about 50%; inconclusive = mostly about 30% to 49%; note: 0% is about no effect
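Using fluorescent plate cytometry, EGFP and DsRed are detected in transgenic mouse T cells stimulated 18 h at 37 degrees C with antibody-coated beads after 60 min compound pretreatment.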
PKM2 activator: qHTS Assay for Activators of Human Muscle isoform 2 Pyruvate Kinase | Pyruvate kinase PKM (Homo sapiens), P14618 | purified PKM2, Kinase-Glo ATP luminescence, activation; response scale: 0% is enzyme alone, no compound | Potency, µM (top dose mostly 57.5 µM), for inactives: top-dose activation, hits mostly activators | 0.34% of 260,000 active | AID 1631, 2009; note: potency is the fitted concentration of half-maximal effect; % is set by controls: 0 for no effect and ±100 for the full control effect; nearly all actives have a fitted effect of over 55% in size
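Purified hPK-M2 (>95%) run at intermediate activity with 0.1 mM ADP and 0.5 mM PEP in 50 mM imidazole pH 7.2, KCl, MgCl2; 1 h room temperature. ATP formed read by Kinase-Glo luminescence; normalized to uninhibited and no-enzyme controls.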
KAT2A inh: qHTS Assay for Inhibitors of GCN5L2; Histone acetyltransferase KAT2A (Homo sapiens), Q92830; GCN5L2 HAT assay, ThioGlo1 CoA-SH fluorescence; 0.21% of 390,000 active; Potency, µM (series often up to 58.9 µM), inactives show at the top dose activity change, negative = inhibition, hits mostly inhibitors; AID 504327, 2011; note: potency is the fitted concentration of half-maximal effect; % is set by controls: 0 for no effect and ±100 for the full control effect
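qHTS, 1536-well. 20nM enzyme, pH 7.5 HEPES/EDTA/Tween-20 buffer; 15 min compound preinc., RT. Start: 75uM H3(1-25), 70uM AcCoA, 50uM ThioGlo1. Read Ex340/Em540 at t=0 (autofluorescence flag) and t=20 min.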
GoLoco inh red: qHTS Assay for Inhibitors of RGS12 GoLoco Motif Activity (Red Fluorophore); Guanine nucleotide-binding protein G(i) subunit alpha-1 (Homo sapiens), P63096; Gai1:RGS12 GoLoco peptide FP, rhodamine, 10 min; Potency, µM (top dose mostly 61.6 µM), for inactives: at the top dose activity, negative = inhibition, hits mostly inhibitors; 0.44% of 230,000 active; active = well fitted inhibition curve with a large enough effect, not every such curve was filed as active; inactive = no such curve, though single readings can be large or run the other way; note: potency is the fitted concentration of half-maximal effect; % is set by controls: 0 for no effect and ±100 for the full control effect; nearly all actives have a fitted effect of over 30% in size
Target sequence (P63096 whole entry, looked up): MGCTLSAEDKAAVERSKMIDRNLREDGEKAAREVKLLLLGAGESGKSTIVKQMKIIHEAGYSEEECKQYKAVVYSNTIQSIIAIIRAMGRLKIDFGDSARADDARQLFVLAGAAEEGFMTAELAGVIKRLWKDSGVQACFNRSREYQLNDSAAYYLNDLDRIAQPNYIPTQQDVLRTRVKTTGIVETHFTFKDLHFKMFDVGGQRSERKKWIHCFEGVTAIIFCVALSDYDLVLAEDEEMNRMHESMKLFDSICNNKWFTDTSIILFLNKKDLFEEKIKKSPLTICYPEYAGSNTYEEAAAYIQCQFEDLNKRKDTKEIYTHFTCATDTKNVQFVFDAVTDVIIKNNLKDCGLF
Vif-APOBEC3G blk: qHTS for Inhibitors of Vif-A3G Interactions: qHTS; DNA dC->dU-editing enzyme APOBEC-3G (Homo sapiens), Q9HC16; HeLa A3G-eYFP + Vif (tagged APOBEC3G with the HIV-1 protein that degrades it), YFP fluorescence, overnight; Potency, µM (doses to about 46.1 µM), for the others: top-dose activity, negative = active, actives largely listed as inhibitors; 0.076% of 410,000 active; note: potency is the fitted concentration of half-maximal effect; % is set by controls: 0 for no effect and ±100 for the full control effect; nearly all actives have a fitted effect of over 60% in size
Target sequence (Q9HC16 whole entry, looked up): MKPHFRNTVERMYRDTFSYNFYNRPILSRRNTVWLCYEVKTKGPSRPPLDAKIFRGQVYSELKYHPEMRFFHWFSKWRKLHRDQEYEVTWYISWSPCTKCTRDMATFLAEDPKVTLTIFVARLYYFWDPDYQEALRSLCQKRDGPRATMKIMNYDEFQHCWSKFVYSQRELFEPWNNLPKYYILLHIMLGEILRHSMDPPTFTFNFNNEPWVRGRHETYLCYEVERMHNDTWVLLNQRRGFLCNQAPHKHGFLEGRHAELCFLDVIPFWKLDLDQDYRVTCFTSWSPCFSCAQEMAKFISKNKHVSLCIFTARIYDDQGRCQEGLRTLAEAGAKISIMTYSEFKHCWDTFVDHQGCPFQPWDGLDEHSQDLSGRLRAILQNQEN
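HeLa cells stably expressing Vif and C-terminally eYFP-tagged A3G, seeded overnight at 37 deg C, then exposed to compound by pintool overnight at 37 deg C. Rise in yellow fluorescence (Ex 488/Em 500-530, Acumen) marks blocked Vif-driven A3G degradation.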
* = called active by the depositor; ? = inconclusive; nt = not tested or not shown; ! = a repeat was not active; [ ] = remark or other dose. Most compounds without a hit are left out; they make up all but 0.77% or so of the library. Unless noted, calls come from the whole dose curve; as a rule, active = well fitted curve in the direction sought with a large enough effect; inconclusive = small, poorly fitted or top-dose-only effect, or another doubt; inactive = no such curve, though single readings can be large; an effect the other way counts as inactive or inconclusive.

SMILES	Vif-APOBEC3F blk	IL-2 act	PKM2 activator	KAT2A inh	GoLoco inh red	Vif-APOBEC3G blk
COc1ccc(-c2cn[nH]c2-c2ccc(OCc3ccc(F)cc3)cc2O)cc1OC	-3%	0	0%	-18%	0%	-2%
COc1ccccc1NC(=O)N[C@@H](Cc1c[nH]c2ccccc12)C(=O)NN	5%	-1	nt	-2%	nt	-3%
CCCCCCn1c(=O)[nH]c2nc3cc(N)c(C)cc3nc2c1=O	?	19	?	-14%	-28%	7%
COc1ccc(N/C=C2\C(=O)CCc3c2oc2cc(Cl)c(O)c(Cl)c32)cc1	?	268*	-1%	-8%	-6%	3%
CC(O)c1cccc(NC(=O)Nc2cccc(NC(=O)Nc3cccc(C(C)O)c3)c2)c1 (centres undefined)	2%	-3	nt	-15%	nt	0%
CCn1c2ccccc2c2cc(NC(=O)CSc3nnc(-c4ccc(OC)c(OC)c4)n3N)ccc21	-7%	-1	18%	5.6µM*	25%	1%
COc1cccc(Cn2ncc3c4sc(Br)cc4n(C)c3c2=O)c1	nt	nt	nt	7%	nt	nt
CN1CCC(=C2c3ccccc3Sc3ccccc32)CC1	4%	0	nt	0%	18µM*!	2%
[N-]=[N+]=Nc1ccc(C(=O)CSC[C@H](NC(=O)CC[C@H](N)C(=O)O)C(=O)NCC(=O)O)cc1	nt	nt	nt	7.9µM*	4%	nt
COc1cc2c(cc1OC)CN(S(=O)(=O)c1cccs1)CC2	-11%	-1	?	-3%	5%	1%
COC(=O)C1=C(C)N(c2ccc(C)c(C)c2)/C(=C/c2ccco2)C1=O	1%	71*	?	-17%	26%	-18%
COc1cc(C(=O)NS(=O)(=O)c2ccccc2C)ccc1Cc1cn(C)c2ccc(NC(=O)OC3CCCC3)cc12	nt	nt	nt	7.1µM*	5%	nt
Cc1ccccc1C(=O)NC(=S)NCC1CCCO1 (centres undefined)	1%	0	1%	2.5µM*	-4%	2%
Cc1cccc(NC(=O)c2ccccc2NC(=O)c2ccccc2)n1	-19%	0	nt	-5%	nt	-9%
Cc1cc2cc(CNC(=O)Nc3ccc(Cl)c(Cl)c3)ccc2n1C	-5%	-1	-7%	-2%	2%	-2%
Nn1c(COc2ccccc2F)nnc1SCC(=O)NC1CCS(=O)(=O)C1 (centres undefined)	1%	-4	nt	-4%	nt	1%
C1CCCNCC1	nt	nt	nt	nt	22µM*	nt
O=C(CCC1CCN(Cc2ccccc2O)CC1)NC1CC1	11%	1	1%	0%	nt	0%
CCC1CCc2sc(C(=O)OCC(=O)N(CCOC)c3c(N)n(Cc4ccccc4)c(=O)[nH]c3=O)cc2C1 (centres undefined)	6%	-4	nt	0%	nt	-1%
Cc1cc(C)c2c(N)c(C(=O)c3ccc(Cl)cc3)sc2n1	?	11	-2%	-10%	-3%	-29%
C=CCSc1nc(C)c(Cc2cccc3ccccc23)c(=O)[nH]1	-11%	0	0%	-1%	-8%	-6%
O=S(=O)(Nc1c(F)cccc1F)c1ccc2c(c1)OCCO2	0%	-2	-4%	2%	nt	0%
COc1ccc(C2=NOC(C(=O)N3CCN(c4ccccc4OC)CC3)C2)cc1 (centres undefined)	5%	-2	4%	-6%	-3%	-3%
O=C(CSc1nc(-c2ccc(F)cc2)nc2c1Cc1ccccc1O2)Nc1cccc(C(=O)O)c1	-23%	-2	?	13µM*	106%	-6%
CCC(=O)NC(=S)Nc1cccc(Cl)c1N1CCCC1	10µM*	3	0%	-17%	11%	1%
SMILES	Vif-APOBEC3F blk	IL-2 act	PKM2 activator	KAT2A inh	GoLoco inh red	Vif-APOBEC3G blk
COc1ccc2[nH]c(O)c(N=O)c2c1	1%	-2	-2%	-11%	16µM*	2%
COc1ccc(C(=O)OCC[N+]2(C)CCOCC2)cc1	4%	0	-6%	-15%	7.9µM*	-4%
NC(=O)NOC[C@@H]1NC(=O)NC1=O	nt	nt	nt	nt	8%[14.2 µM]	nt
O=C(O)CN1C(=O)/C(=C\c2cc([N+](=O)[O-])ccc2OCc2ccccc2Cl)SC1=S	17%	1	0%	?	nt	5%
CC1(C)C(CC2OCC(CN3CCCCC3)O2)[C@H]2CC[C@@H]1C2 (some centres undefined)	0%	2	-7%	-7%	3%	2%
O=C1CCc2ccc(OCCCCN3CCN(c4cccc(Cl)c4Cl)CC3)cc2N1	2%	0	-9%	?	7%	2%
Nc1nc(SCC(=O)Nc2ccc(Br)cc2Br)n[nH]1	-6%	-2	nt	3%	nt	-2%
C=CC1=C(C)C2=NC1=CC1=NC(=CC3=NC(=CC4=NC(=C2)C(C)=C4CCC(=O)O)C(CCC(=O)O)=C3C)C(C=C)=C1C.[Zn]	nt	nt	nt	-14%	5.6µM*	nt
O=C(O)C1Nc2c(O)cc(Cl)c([N+](=O)[O-])c2C2C=CCC12 (centres undefined)	-6%	-1	?	3.2µM*	10µM*	-4%
C=CC(=O)NC(C)(C)Cc1ccccc1	-4%	-4	0%	18µM*	3%	0%
COc1ccccc1-c1cc(NCc2cnc(C)cn2)ncn1	nt	nt	nt	20µM*	-7%	nt
CC/C(=N/Nc1cccc(C)c1)c1cnnc(SC)n1	?	190*	7%	-3%	1%	-1%
O=S(=O)(c1ccccc1)N(CC(O)CN1CCCC1)c1ccccc1 (centres undefined)	8%	0	nt	4%	nt	-6%
COc1ccccc1NC(=O)C1=C(C)Nc2c(C(=O)Nc3cccc(C)c3)cnn2C1c1ccccc1Cl (centres undefined)	-2%	nt	nt	-7%	nt	-2%
CN(C)c1ccc(C=C2SC(=S)NC2=O)cc1	?	1	nt	nt	nt	10µM*
O=C(NCc1ccc(F)cc1)c1cc(-c2cccs2)on1	-14%	-2	9%	-3%	29%	0%
CN1CCN(Cc2c(O)ccc3cc(-c4ccc(Cl)cc4)c(=O)oc23)CC1	-1%	nt	nt	?	nt	11%
O=C(OCc1ccc(F)cc1)c1ccc2c(c1)-c1ccccc1C2=O	-6%	2	-2%	-4%	7%	0%
O=C1C=Cc2ccccc2/C1=C/c1[nH]c(=O)[nH]c1O	0%	1	-2%	-9%	10%	-9%
